Test results taken from PubChem BioAssay (NCI).
This is part of a sample that, as a whole, favours compounds with a hit. Of some 83,000 tested, about 20% had one in any assay.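 Cells were grown in 96-well plates and exposed to the test compound at a single concentration for 48 hours; results are reported as percent growth, with values below 10 considered active.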 The source made the active and inactive calls.

Columns and labels:
Experiment in all cases: NCI-60 one-dose screen, 48 h (100 = growth as untreated, 0 = no growth, -100 = all killed)
Conditions in all cases: 10 µM unless noted
NCI-H23 lung = test system: NCI-H23 lung
NCI-H226 lung = test system: NCI-H226 lung
NCI-H322M lung = test system: NCI-H322M lung
HOP-62 NSCLC = test system: HOP-62 NSCLC
NCI-H460 lung = test system: NCI-H460 lung
HOP-92 NSCLC = test system: HOP-92 NSCLC
NCI-H522 lung = test system: NCI-H522 lung
A549/ATCC NSCLC = test system: A549/ATCC NSCLC
786-0 renal = test system: 786-0 renal
COLO 205 colon = test system: COLO 205 colon
DU-145 prostate = test system: DU-145 prostate
K-562 leukemia = test system: K-562 leukemia
MALME-3M melanoma = test system: MALME-3M melanoma
MDA-MB-231 breast = test system: MDA-MB-231 breast
RXF 393 renal = test system: RXF 393 renal
SF-268 CNS = test system: SF-268 CNS
SF-295 CNS = test system: SF-295 CNS
SF-539 CNS = test system: SF-539 CNS
UACC-257 melanoma = test system: UACC-257 melanoma
M14 melanoma = test system: M14 melanoma

Measured: growth

CN1CCC(c2c[nH]c3ccccc23)C1 (stereo not given)
inactive: NCI-H23 lung 88.9% | NCI-H226 lung 106% | NCI-H322M lung 118% | HOP-62 NSCLC 84.3% | NCI-H460 lung 124% | HOP-92 NSCLC 92.9% | NCI-H522 lung 79.5% | A549/ATCC NSCLC 122% | 786-0 renal 99.3% | COLO 205 colon 108% | DU-145 prostate 110% | K-562 leukemia 109% | MALME-3M melanoma 112% | MDA-MB-231 breast 103% | RXF 393 renal 128% | SF-268 CNS 111% | SF-295 CNS 105% | SF-539 CNS 127% | UACC-257 melanoma 55.5% | M14 melanoma 93%

CC1(C)CN1P(=O)(N1CC1(C)C)N1CC1(C)C (stereo not given)
inactive: NCI-H23 lung 105% | NCI-H226 lung 109% | NCI-H322M lung 111% | HOP-62 NSCLC 102% | NCI-H460 lung 112% | HOP-92 NSCLC 103% | NCI-H522 lung 104% | A549/ATCC NSCLC 91% | 786-0 renal 109% | COLO 205 colon 107% | DU-145 prostate 121% | K-562 leukemia 109% | MALME-3M melanoma 110% | MDA-MB-231 breast 107% | RXF 393 renal 119% | SF-268 CNS 106% | SF-295 CNS 115% | SF-539 CNS 109% | UACC-257 melanoma 89.3% | M14 melanoma 98.8%

CCOP(=O)(Cc1ccc(C#N)cc1)OCC
inactive: NCI-H23 lung 99.9% | NCI-H226 lung 108% | NCI-H322M lung 104% | HOP-62 NSCLC 98.5% | NCI-H460 lung 108% | HOP-92 NSCLC 76.9% | NCI-H522 lung 75% | A549/ATCC NSCLC 91.2% | 786-0 renal 101% | COLO 205 colon 108% | DU-145 prostate 116% | K-562 leukemia 100% | MALME-3M melanoma 108% | MDA-MB-231 breast 100% | RXF 393 renal 115% | SF-268 CNS 112% | SF-295 CNS 108% | SF-539 CNS 109% | UACC-257 melanoma 88.8% | M14 melanoma 101%

O=C1CNC(c2ccccc2)c2cc(Cl)ccc2N1 (stereo not given)
inactive: NCI-H23 lung 93.7% | NCI-H226 lung 89.6% | NCI-H322M lung 95.5% | HOP-62 NSCLC 92% | NCI-H460 lung 110% | HOP-92 NSCLC 107% | NCI-H522 lung 69.3% | A549/ATCC NSCLC 95% | 786-0 renal 109% | COLO 205 colon 116% | DU-145 prostate 100% | K-562 leukemia 93.8% | MALME-3M melanoma 90.6% | MDA-MB-231 breast 94.9% | RXF 393 renal 99.2% | SF-268 CNS 98.7% | SF-295 CNS 103% | SF-539 CNS 104% | UACC-257 melanoma 94.9% | M14 melanoma 99.4%

COc1ccc2nc(NC(=O)COc3cc(/C=C\c4cc(OC)c(OC)c(OC)c4)ccc3OC)sc2c1
active: NCI-H460 lung 4.25% | NCI-H522 lung -19.7% | DU-145 prostate 0.406% | RXF 393 renal -19.9% | SF-295 CNS -2.09% | SF-539 CNS -7.12%
inactive: NCI-H23 lung 32.1% | NCI-H226 lung 40.1% | NCI-H322M lung 25.3% | HOP-62 NSCLC 45% | HOP-92 NSCLC 50.9% | A549/ATCC NSCLC 25.7% | 786-0 renal 61% | COLO 205 colon 26% | K-562 leukemia 15.6% | MALME-3M melanoma 14.1% | MDA-MB-231 breast 22.7% | SF-268 CNS 42.3% | UACC-257 melanoma 59.5% | M14 melanoma 22.9%

Nc1ncnc2n[nH]nc12
inactive: NCI-H23 lung 72.7% | NCI-H226 lung 72.3% | NCI-H322M lung 42.3% | HOP-62 NSCLC 40% | NCI-H460 lung 95.1% | HOP-92 NSCLC 77.3% | NCI-H522 lung 34% | A549/ATCC NSCLC 73.4% | 786-0 renal 56.2% | COLO 205 colon 70.5% | DU-145 prostate 57% | K-562 leukemia 59.6% | MALME-3M melanoma 55.1% | MDA-MB-231 breast 74.9% | RXF 393 renal 75.8% | SF-268 CNS 81% | SF-295 CNS 53.5% | SF-539 CNS 86.8% | UACC-257 melanoma 58.1% | M14 melanoma 39.8%

Cc1ccc(S(=O)(=O)C(Cl)(Cl)Cl)cc1
inactive: NCI-H23 lung 98.3% | NCI-H226 lung 80.4% | NCI-H322M lung 105% | HOP-62 NSCLC 90.2% | NCI-H460 lung 104% | HOP-92 NSCLC 82.3% | NCI-H522 lung 76.2% | A549/ATCC NSCLC 77.2% | 786-0 renal 88.5% | COLO 205 colon 99.4% | DU-145 prostate 109% | K-562 leukemia 93.3% | MALME-3M melanoma 92.5% | MDA-MB-231 breast 95.8% | RXF 393 renal 102% | SF-268 CNS 97.5% | SF-295 CNS 91.1% | SF-539 CNS 99.9% | UACC-257 melanoma 86.1% | M14 melanoma 94.6%

O=C1N[C@@H]2[C@@H](O)[C@@H](O)[C@H](O)C[C@H]2c2cc3c(c(O)c21)OCO3
active: NCI-H23 lung -14.9% | NCI-H226 lung -38.3% | NCI-H322M lung -14.7% | HOP-62 NSCLC -18.9% | NCI-H460 lung -15.1% | HOP-92 NSCLC -19% | NCI-H522 lung -32.6% | A549/ATCC NSCLC -8.4% | 786-0 renal -10.8% | COLO 205 colon -38.2% | DU-145 prostate -19.1% | K-562 leukemia 1.86% | MALME-3M melanoma -48.7% | MDA-MB-231 breast -27.9% | RXF 393 renal -37.3% | SF-268 CNS -4.43% | SF-295 CNS -11.5% | SF-539 CNS -29.7% | UACC-257 melanoma -21.8% | M14 melanoma -81.7%

Cc1c(O)c(CN(CCCl)CCCl)cc(CN(CCCl)CCCl)c1O
inactive: NCI-H23 lung 102% | NCI-H226 lung 95.6% | NCI-H322M lung 94.8% | HOP-62 NSCLC 102% | NCI-H460 lung 31.4% | HOP-92 NSCLC 47.3% | NCI-H522 lung 79.4% | A549/ATCC NSCLC 67.8% | 786-0 renal 99.6% | COLO 205 colon 78.1% | DU-145 prostate 107% | K-562 leukemia 103% | MALME-3M melanoma 93.1% | MDA-MB-231 breast 93.5% | RXF 393 renal 97.6% | SF-268 CNS 88.4% | SF-295 CNS 93.9% | SF-539 CNS 82.5% | UACC-257 melanoma 92.8% | M14 melanoma 92.4%

O=C(CCCC1CCCCC1)OCC(Cl)(Cl)Cl
inactive: NCI-H23 lung 94.3% | NCI-H226 lung 99% | NCI-H322M lung 104% | HOP-62 NSCLC 98.7% | NCI-H460 lung 101% | HOP-92 NSCLC 77.5% | NCI-H522 lung 96.2% | A549/ATCC NSCLC 107% | 786-0 renal 102% | COLO 205 colon 101% | DU-145 prostate 105% | K-562 leukemia 99.8% | MALME-3M melanoma 102% | MDA-MB-231 breast 116% | RXF 393 renal 114% | SF-268 CNS 97.1% | SF-295 CNS 102% | SF-539 CNS 104% | UACC-257 melanoma 109% | M14 melanoma 105%

O=C1NC(=O)C(=Cc2ccc(OCCCCC3CCCCC3)c(Cl)c2)C(=O)N1
inactive: NCI-H23 lung 96.7% | NCI-H226 lung 102% | NCI-H322M lung 105% | HOP-62 NSCLC 89.7% | NCI-H460 lung 93.8% | HOP-92 NSCLC 87.4% | NCI-H522 lung 81.1% | A549/ATCC NSCLC 92.6% | 786-0 renal 88.2% | COLO 205 colon 112% | DU-145 prostate 106% | K-562 leukemia 88.3% | MALME-3M melanoma 110% | MDA-MB-231 breast 100% | RXF 393 renal 103% | SF-268 CNS 99.7% | SF-295 CNS 94% | SF-539 CNS 92.8% | UACC-257 melanoma 107% | M14 melanoma 86.6%

O=C1C2CC=CCC2C(=O)N1SC(Cl)(Cl)Cl (stereo not given)
inactive: NCI-H23 lung 96.7% | NCI-H226 lung 106% | NCI-H322M lung 125% | HOP-62 NSCLC 95.9% | NCI-H460 lung 103% | HOP-92 NSCLC 64.7% | A549/ATCC NSCLC 108% | 786-0 renal 97.7% | COLO 205 colon 87.5% | DU-145 prostate 109% | K-562 leukemia 45.1% | MALME-3M melanoma 81.8% | MDA-MB-231 breast 103% | RXF 393 renal 63.6% | SF-268 CNS 104% | SF-295 CNS 134% | SF-539 CNS 91.3% | UACC-257 melanoma 105% | M14 melanoma 92.1%
active: NCI-H522 lung -57.1%

O=[N+]([O-])c1c(Br)sc(Br)c1[N+](=O)[O-]
inactive: NCI-H23 lung 37.3% | NCI-H226 lung 87.8% | NCI-H322M lung 84.9% | HOP-62 NSCLC 75.2% | NCI-H460 lung 75.1% | HOP-92 NSCLC 43% | A549/ATCC NSCLC 77.3% | DU-145 prostate 46.9% | MDA-MB-231 breast 14.2% | SF-268 CNS 85.7% | SF-295 CNS 99%
active: NCI-H522 lung -72.9% | 786-0 renal -36% | COLO 205 colon -77.7% | K-562 leukemia 3.25% | MALME-3M melanoma -41.5% | RXF 393 renal -75.5% | SF-539 CNS -12.3% | UACC-257 melanoma -0.992% | M14 melanoma -18.9%

C=C(C)[C@@]12OC3(/C=C/C=C/CCCCC)O[C@@H]1[C@@H]1[C@@H]4O[C@]4(CO)[C@@H](O)[C@]4(O)C(=O)C(C)=C[C@H]4[C@@]1(O3)[C@H](C)[C@H]2OC(=O)c1ccccc1
active: COLO 205 colon 4.17%
inactive: NCI-H23 lung 46.3% | NCI-H226 lung 79.2% | NCI-H322M lung 76.6% | HOP-62 NSCLC 22.5% | NCI-H460 lung 22.1% | HOP-92 NSCLC 35.1% | NCI-H522 lung 78.8% | A549/ATCC NSCLC 32.8% | 786-0 renal 45.8% | DU-145 prostate 38.4% | K-562 leukemia 24.9% | MALME-3M melanoma 88.3% | MDA-MB-231 breast 52% | RXF 393 renal 71% | SF-268 CNS 40.7% | SF-295 CNS 39.6% | SF-539 CNS 63.8% | UACC-257 melanoma 97% | M14 melanoma 36.3%

c1cc2c(c3c1CCNC3)OCO2
inactive: NCI-H23 lung 94.8% | NCI-H226 lung 103% | NCI-H322M lung 102% | HOP-62 NSCLC 96.6% | NCI-H460 lung 114% | HOP-92 NSCLC 120% | NCI-H522 lung 75.6% | A549/ATCC NSCLC 66% | 786-0 renal 96.2% | COLO 205 colon 112% | DU-145 prostate 120% | K-562 leukemia 106% | MALME-3M melanoma 94.8% | MDA-MB-231 breast 100% | RXF 393 renal 104% | SF-268 CNS 102% | SF-295 CNS 96.4% | SF-539 CNS 105% | UACC-257 melanoma 78.5% | M14 melanoma 101%
